Reference: PubChem BioAssay AID1259351 (ICCB-Longwood Screening Facility, Harvard Medical School, 2017)
The other results are listed elsewhere or left out. Values without a mark were called inactive. Activity calls are given as the source filed them.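 How the source made its calls: active means inhibition score at or above a set limit, where the score is 100 minus the three-replicate mean percent of control signal; inactive means the rest.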

target: Guanine nucleotide-binding protein G(i) subunit alpha-3 (Homo sapiens) (UniProt P08754); assay: GIV-Galphai3 complex disruption, bead proximity readout – biochemical, AlphaScreen, His-GIV, GST-Galphai3, orthogonal assay for GIV-Galpha-i inhibitor project, confirmation (AID 1259351); conditions: purified proteins, 90 min, at 100 µM, active compounds read low

| SMILES | AlphaScreen counts |
| --- | --- |
| Cc1nn(-c2ccccc2)c2sc(-c3noc(-c4ccccc4F)n3)cc12 | 31800 |
| Cc1ccc(N2C(=O)/C(=C/c3ccc(OCC(=O)O)c(Br)c3)C(=O)NC2=S)cc1 | 6910 (active) |
| COC(=O)Cn1nc2c(-c3nc(-c4ccc(Cl)cc4)no3)cccn2c1=O | 27400 |
| CC(=O)Oc1cccc2c1C(=O)C=CC2=O | 35600 |
| O=C(O)c1c2ccccc2[nH]c2c1oc1cc(=O)ccc12 | 19100 (active) |
| CCC(=O)N1CCc2cc(N3CC(C(=O)N4CCN(C(C)C)CC4)CC3=O)ccc21 (centres undefined) | 27700 |
| COc1ccccc1CNc1ncc2nc(-c3ccccc3)oc2n1 | 40200 |
| CCOC(=O)c1nc2cc(C)c(C)cc2nc1NC1CCCCC1 | 38900 |
| CC(=O)Nc1ccc(Nc2c3c4c(cccc4[nH]c2=O)C(=O)c2ccccc2-3)cc1 | 27100 |
| COc1ccccc1N1C(=O)/C(=C/c2ccc(Cl)cc2)C=C1c1ccccc1 | 45900 |
| COc1ccc(N=Nc2c(-c3ccc(OC)cc3)[nH]oc2=O)cc1 | 54000 |
| CCOC(=O)C1=C(C)N(c2ccc(OC)cc2)C(=O)/C1=C\c1ccco1 | 21400 (active) |
| O=C(O)CCC(C(=O)O)N1C(=O)/C(=C\c2ccco2)SC1=S (centres undefined) | 2280 (active) |
| COC1=C(N2CCOCC2)C(=O)c2ccccc2C1=O | 29700 (active) |
| N#CC(C#N)=C(C#N)/C=C/n1c2ccccc2c2ccccc21 | 4560 (active) |
| O=C(O)c1cc(NS(=O)(=O)c2ccc3c(c2)CCCC3)cnc1N1CCOCC1 | 28400 |
| Cn1cccc1/C=C1\C(=O)NC(=S)N(c2ccccc2)C1=O | 799 (active) |
| CCOc1cc(/C=C2/C(=O)N(c3nn[nH]n3)N=C2C)cc(Cl)c1OCC | 1950 (active) |
| Cc1ccc(C(=O)N2CCc3cc(CNC(=O)c4ccc(Br)cc4)ccc32)cc1 | 29400 |
| N#CSc1cc(SC#N)c(N)nc1N | 24300 (active) |
| O=C(NN=c1c(=O)c2ccccc2c1=O)c1ccncc1 | 28200 |
| COc1ccc(Nc2cc(C(=O)NCCCN(C)c3ccccc3)c3ccccc3n2)c(OC)c1 | 33800 |
| Cc1ccc(NC(=O)c2nc[nH]c2C(=O)N2CCCCC2)c(C(=O)c2ccccc2)c1 | 27800 |
| CC1=NOC(=O)C1C(c1cccc(Br)c1)c1c(C)[nH]n(-c2ccccc2)c1=O (centres undefined) | 2770 (active) |
